This passage reports Potency results from PubChem BioAssay (NCATS).

SMILES strings stand for the structures. Values without a mark were called inactive. The rule behind the calls is not given here.
Potency is the fitted concentration of half-maximal effect.

The test system of this assay is HIV-1 nucleocapsid protein NCp7 (binding to TG oligonucleotide). The assay can be described thus: HIV Nucleocapsid (AID 346).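 Note: potency is for inhibitors that block NC binding and lower polarization.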 As to conditions: HIV-1 NC / fluorescein-TGTGTGTG probe, fluorescence polarization. In a few lines: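 NCp7 100 nM + fluorescein TG4xF 10 nM; Hepes pH 7.5/250mM NaCl/1uM ZnCl2/0.004% PEG 20000; 1 hr RT; FP, 45 s exposure; oligo-only wells as negative control.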
On to `COc1ccccc1CCn1c(=O)c(-c2ccc(Cl)cc2)nc2cncnc21`, for which the Potency was over 20 µM. `CN(C)C(=O)c1ccc(-c2cncnc2NCCN2CCOCC2)cc1`: the Potency was over 20 µM. For `Cc1noc(C)c1-c1nc(NCc2cccnc2)c2ccccc2n1`, the Potency is over 20 µM. As for `O=C(c1ccncc1)N1CCC[C@@]2(CCN(c3cccc(-c4ccccc4)c3)C2)C1`, the Potency was over 20 µM.

Consider `FC(F)(F)c1ccccc1-c1nc(N2CCOCC2)c2ccccc2n1`, for which the Potency is over 20 µM. As for `O=c1cnc2cncnc2n1Cc1ccccc1`, the figure is over 4 µM; as for `Cc1noc(C)c1-c1nccc(NC2CC2)n1`, over 20 µM; as for `COc1cccc(Nc2ncc3nc(CCc4ccccc4)c(=O)n(C)c3n2)c1`, over 4 µM.

As for `COc1ccc2[nH]cc(CCNc3ncnc4ccc(-c5c(C)noc5C)cc34)c2c1`, the Potency was over 20 µM. As for `COc1ccc2[nH]cc(CCNc3ncncc3-c3ccccc3Cl)c2c1`, the Potency is over 20 µM. With `COc1cccc(-c2cncnc2NCc2cccs2)c1`, the Potency was over 20 µM. Then `CN(C)c1ccc(-c2nc(-n3ccnc3)c3ccccc3n2)cc1`, with over 20 µM. In the case of `COCC(=O)N1CCC2(CCCN(Cc3nccs3)C2)CC1`, the Potency is over 20 µM.

Regarding `Cn1cc(-c2nc3cnc(N4CCOCC4)nc3n(CCC#N)c2=O)c2ccccc21`, the Potency is over 4 µM.

`CN(C)c1ncc2nc(-c3ccccc3)c(=O)n(C[C@H]3CCCO3)c2n1`: the Potency is over 20 µM. Turning to `CN(C)c1ccc(-c2cc(N(C)Cc3ccco3)ncn2)cc1`, the Potency is over 20 µM.
